Among the data in PMC7862700, “An all-to-all approach to the identification of sequence-specific readers for epigenetic DNA modifications on cytosine” are binding signal values, retold here.

What all share (assay): DAPPL (digital affinity profiling via proximity ligation, sequencing); 10 mM Tris-HCl pH 7.5, 50 mM NaCl, 1 mM DTT, 4% glycerol, room temperature, 30 min; GST-TFs on glutathione beads, 16-mer random dsDNA library, 0.1% formaldehyde crosslink after washing; high values mean tight binding
One experiment concerns the target T1, FLI1 (Homo sapiens, UniProt Q01543 1-452).
T1 sequence: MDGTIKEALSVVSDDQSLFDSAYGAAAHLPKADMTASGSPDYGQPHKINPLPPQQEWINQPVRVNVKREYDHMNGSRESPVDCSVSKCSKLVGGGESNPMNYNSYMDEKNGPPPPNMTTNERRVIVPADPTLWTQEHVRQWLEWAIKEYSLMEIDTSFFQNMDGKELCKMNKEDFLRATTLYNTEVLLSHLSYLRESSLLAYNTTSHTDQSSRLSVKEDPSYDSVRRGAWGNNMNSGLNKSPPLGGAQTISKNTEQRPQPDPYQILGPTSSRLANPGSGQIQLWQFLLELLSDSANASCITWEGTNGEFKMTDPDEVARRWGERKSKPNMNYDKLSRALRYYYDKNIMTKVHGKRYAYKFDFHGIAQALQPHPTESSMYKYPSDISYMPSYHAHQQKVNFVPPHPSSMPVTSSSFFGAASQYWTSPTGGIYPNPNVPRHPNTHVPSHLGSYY
To be noted: protein: recombinant; tags: N-terminal GST; dsDNA, one strand shown. An outline of the steps:
(§1)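 Beads coated with glutathione captured GST-fused human transcription factors that had been expressed in yeast, and the factors were then given DNA barcodes and pooled with a tag-only sample. The pools were incubated with 200 nmole of a random double-stranded 16-mer DNA library in Tris/NaCl/DTT/glycerol buffer for 30 min at room temperature, washed, crosslinked with 0.1% formaldehyde and proximity-ligated with BsaI/T4 ligase at 37 °C for 1 h. PCR amplification and Illumina NextSeq500 sequencing came last. Binding signal is each hexamer's read frequency for a factor divided by its frequency for the tag-only sample.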

The next experiment deals with T2, ELK1 (Homo sapiens, UniProt P19419 1-428).
T2 sequence: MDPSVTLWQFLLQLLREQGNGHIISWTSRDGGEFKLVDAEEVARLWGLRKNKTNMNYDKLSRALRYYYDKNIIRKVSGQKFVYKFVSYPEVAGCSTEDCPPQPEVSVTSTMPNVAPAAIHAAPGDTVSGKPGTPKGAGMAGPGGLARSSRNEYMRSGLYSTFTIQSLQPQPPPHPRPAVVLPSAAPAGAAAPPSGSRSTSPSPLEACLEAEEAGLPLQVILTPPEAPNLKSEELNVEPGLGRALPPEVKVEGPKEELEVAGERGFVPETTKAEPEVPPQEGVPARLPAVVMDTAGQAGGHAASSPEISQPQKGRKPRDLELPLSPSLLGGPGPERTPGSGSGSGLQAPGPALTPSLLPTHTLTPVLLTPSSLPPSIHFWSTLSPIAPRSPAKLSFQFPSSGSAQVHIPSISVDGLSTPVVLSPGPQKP
Particulars: protein: recombinant; tags: N-terminal GST; dsDNA, one strand shown. In outline:
as §1

The next experiment addresses T3, GABPA (Homo sapiens, UniProt Q06546 1-454).
T3 sequence: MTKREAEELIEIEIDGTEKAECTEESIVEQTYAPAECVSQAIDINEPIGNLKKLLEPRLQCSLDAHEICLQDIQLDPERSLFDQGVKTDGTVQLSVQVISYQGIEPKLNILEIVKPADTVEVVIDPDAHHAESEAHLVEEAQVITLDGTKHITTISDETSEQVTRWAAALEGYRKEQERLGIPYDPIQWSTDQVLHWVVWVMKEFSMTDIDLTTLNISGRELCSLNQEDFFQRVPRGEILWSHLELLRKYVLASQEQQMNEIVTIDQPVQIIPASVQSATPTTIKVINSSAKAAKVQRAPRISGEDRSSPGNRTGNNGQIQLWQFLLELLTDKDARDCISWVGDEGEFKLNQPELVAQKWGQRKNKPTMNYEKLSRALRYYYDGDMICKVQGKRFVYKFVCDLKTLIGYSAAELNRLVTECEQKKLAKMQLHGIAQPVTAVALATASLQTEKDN
To be noted: protein: recombinant; tags: N-terminal GST; dsDNA, one strand shown. An outline of the steps: as §1

A further experiment concerns the target T4, ERG (Homo sapiens, UniProt P11308 1-479).
T4 sequence: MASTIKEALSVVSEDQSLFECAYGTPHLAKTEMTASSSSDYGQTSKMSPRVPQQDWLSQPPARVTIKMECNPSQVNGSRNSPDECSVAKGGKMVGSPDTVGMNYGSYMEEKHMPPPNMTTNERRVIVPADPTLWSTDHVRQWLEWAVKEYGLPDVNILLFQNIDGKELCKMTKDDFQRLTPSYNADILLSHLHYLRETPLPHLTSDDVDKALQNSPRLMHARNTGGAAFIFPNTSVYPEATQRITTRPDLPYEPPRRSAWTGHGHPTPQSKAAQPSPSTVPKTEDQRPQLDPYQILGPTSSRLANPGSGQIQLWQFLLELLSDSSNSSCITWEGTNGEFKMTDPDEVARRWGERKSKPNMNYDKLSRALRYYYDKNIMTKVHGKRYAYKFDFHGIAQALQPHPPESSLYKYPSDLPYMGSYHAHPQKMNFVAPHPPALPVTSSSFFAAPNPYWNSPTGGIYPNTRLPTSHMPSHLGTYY
To be noted: protein: recombinant; tags: N-terminal GST; dsDNA, one strand shown. In outline:
as §1

The target in a further experiment is ELF1 (Homo sapiens, UniProt P32519 1-619). To be noted: protein: recombinant; tags: N-terminal GST; dsDNA, one strand shown. An outline of the steps:
as §1

A further experiment deals with T5, EHF (Homo sapiens, UniProt Q9NZC4 1-300).
T5 sequence: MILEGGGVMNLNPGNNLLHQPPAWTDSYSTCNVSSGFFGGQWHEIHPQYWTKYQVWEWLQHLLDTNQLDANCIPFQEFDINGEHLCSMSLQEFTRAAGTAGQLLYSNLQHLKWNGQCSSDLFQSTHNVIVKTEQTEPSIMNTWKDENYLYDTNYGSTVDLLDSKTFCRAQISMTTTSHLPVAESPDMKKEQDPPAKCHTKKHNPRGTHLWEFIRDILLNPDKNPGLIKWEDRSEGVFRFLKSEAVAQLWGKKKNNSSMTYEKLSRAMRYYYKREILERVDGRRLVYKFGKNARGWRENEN
To be noted: protein: recombinant; tags: N-terminal GST; dsDNA, one strand shown. In outline:
as §1

A further experiment concerns the target SPI1 (Homo sapiens, UniProt P17947 1-270). To be noted: protein: recombinant; tags: N-terminal GST; dsDNA, one strand shown. An outline of the steps: as §1
The target of a further experiment is SPIB (Homo sapiens, UniProt Q01892 1-262). To be noted: protein: recombinant; tags: N-terminal GST; dsDNA, one strand shown. An outline of the steps: as §1
Sequence of SPIB (Q01892 whole entry): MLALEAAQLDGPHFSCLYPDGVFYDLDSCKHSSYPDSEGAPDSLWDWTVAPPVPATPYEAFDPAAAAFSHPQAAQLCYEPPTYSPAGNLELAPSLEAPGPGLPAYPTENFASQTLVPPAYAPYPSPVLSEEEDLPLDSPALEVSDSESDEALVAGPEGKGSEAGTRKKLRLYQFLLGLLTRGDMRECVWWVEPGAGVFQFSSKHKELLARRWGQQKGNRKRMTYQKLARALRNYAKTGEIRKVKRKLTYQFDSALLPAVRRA
A further experiment concerns the target T6, ELK3 (Homo sapiens, UniProt P41970 1-407).
T6 sequence: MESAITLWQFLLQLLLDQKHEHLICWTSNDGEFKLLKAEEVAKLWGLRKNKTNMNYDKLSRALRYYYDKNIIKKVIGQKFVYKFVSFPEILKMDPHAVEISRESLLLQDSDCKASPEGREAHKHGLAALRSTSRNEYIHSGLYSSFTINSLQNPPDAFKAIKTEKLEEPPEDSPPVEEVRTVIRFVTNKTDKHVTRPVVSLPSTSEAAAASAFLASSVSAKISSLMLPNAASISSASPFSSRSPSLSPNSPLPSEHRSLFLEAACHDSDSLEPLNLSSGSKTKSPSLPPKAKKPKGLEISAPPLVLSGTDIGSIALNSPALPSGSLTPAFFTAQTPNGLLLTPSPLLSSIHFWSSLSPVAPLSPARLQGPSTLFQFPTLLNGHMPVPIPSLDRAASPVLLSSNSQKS
Particulars: protein: recombinant; tags: N-terminal GST; dsDNA, one strand shown. An outline of the steps: as §1

Another experiment deals with T7, FEV (Homo sapiens, UniProt Q99581 1-238).
T7 sequence: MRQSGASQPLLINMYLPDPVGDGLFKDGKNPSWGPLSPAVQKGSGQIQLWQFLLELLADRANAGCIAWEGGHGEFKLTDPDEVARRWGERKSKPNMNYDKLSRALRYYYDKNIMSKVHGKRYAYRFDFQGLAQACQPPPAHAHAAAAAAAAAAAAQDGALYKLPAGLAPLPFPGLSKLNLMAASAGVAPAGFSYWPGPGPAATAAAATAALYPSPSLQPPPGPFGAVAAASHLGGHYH
Particulars: protein: recombinant; tags: N-terminal GST; dsDNA, one strand shown. An outline of the steps:
as §1

The target in another experiment is ETV5 (Homo sapiens, UniProt P41161 1-510). To be noted: protein: recombinant; tags: N-terminal GST; dsDNA, one strand shown. In outline:
as §1

For a further experiment, the target named is HSF1 (Homo sapiens, UniProt Q00613 1-529). Particulars: protein: recombinant; tags: N-terminal GST; chain copies: 3; dsDNA, one strand shown. In outline: as §1
Sequence of HSF1 (Q00613 whole entry): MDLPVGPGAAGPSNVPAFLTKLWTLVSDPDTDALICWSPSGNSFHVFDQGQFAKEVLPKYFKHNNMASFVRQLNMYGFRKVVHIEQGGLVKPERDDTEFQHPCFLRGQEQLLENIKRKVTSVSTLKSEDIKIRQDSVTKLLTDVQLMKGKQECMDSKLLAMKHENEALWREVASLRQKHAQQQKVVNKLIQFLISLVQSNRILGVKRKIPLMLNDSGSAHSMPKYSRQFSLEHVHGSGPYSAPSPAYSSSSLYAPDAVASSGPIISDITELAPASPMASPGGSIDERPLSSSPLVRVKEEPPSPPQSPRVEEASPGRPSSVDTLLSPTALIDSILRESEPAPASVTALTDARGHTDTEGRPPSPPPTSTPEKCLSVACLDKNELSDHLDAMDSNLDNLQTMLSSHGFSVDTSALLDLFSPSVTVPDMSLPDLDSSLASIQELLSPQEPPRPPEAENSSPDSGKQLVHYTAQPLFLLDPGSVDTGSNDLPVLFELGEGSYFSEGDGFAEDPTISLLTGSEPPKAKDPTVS
The target of a further experiment is T8, SPIC (Homo sapiens, UniProt Q8N5J4 1-248).
T8 sequence: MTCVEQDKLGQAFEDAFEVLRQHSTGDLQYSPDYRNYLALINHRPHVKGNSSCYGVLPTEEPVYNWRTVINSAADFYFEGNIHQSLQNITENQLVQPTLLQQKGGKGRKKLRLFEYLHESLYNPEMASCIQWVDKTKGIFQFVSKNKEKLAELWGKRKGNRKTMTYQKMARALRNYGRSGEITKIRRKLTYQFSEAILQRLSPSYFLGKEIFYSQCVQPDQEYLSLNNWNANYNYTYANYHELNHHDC
To be noted: protein: recombinant; tags: N-terminal GST; dsDNA, one strand shown. An outline of the steps: as §1

The target in another experiment is ELF4 (Homo sapiens, UniProt Q99607 1-663). Particulars: protein: recombinant; tags: N-terminal GST; dsDNA, one strand shown. In outline:
as §1

The target of a further experiment is T9, ELK4 (Homo sapiens, UniProt P28324-2 1-405).
T9 sequence: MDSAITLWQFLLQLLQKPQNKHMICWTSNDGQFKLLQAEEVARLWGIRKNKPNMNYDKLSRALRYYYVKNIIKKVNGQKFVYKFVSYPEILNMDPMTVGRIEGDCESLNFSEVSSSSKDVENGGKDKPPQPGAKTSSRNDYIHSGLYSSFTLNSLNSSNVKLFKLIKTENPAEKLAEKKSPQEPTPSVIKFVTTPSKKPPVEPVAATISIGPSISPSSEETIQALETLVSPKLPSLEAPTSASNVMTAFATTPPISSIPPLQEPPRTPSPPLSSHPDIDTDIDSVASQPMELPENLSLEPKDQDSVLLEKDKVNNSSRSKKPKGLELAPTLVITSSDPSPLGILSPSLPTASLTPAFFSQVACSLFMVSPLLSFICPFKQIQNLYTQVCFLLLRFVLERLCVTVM
Particulars: protein: recombinant; tags: N-terminal GST; dsDNA, one strand shown. An outline of the steps:
as §1

In the next experiment the target is T10, ELF3 (Homo sapiens, UniProt P78545 1-371).
T10 sequence: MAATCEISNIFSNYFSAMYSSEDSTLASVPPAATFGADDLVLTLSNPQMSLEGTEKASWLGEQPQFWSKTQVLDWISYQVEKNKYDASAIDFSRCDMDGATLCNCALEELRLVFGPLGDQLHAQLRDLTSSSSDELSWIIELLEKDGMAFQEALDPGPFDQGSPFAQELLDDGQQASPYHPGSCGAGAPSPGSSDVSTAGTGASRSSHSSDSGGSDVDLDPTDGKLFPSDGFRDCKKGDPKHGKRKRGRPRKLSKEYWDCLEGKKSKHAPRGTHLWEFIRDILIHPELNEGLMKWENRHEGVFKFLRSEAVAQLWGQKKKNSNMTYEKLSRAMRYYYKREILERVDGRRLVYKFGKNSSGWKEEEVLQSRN
Particulars: protein: recombinant; tags: N-terminal GST; dsDNA, one strand shown. In outline: as §1

The next experiment has as its target ETV1 (Homo sapiens, UniProt P50549 1-477). Particulars: protein: recombinant; tags: N-terminal GST; dsDNA, one strand shown. An outline of the steps:
as §1

Sequence of ETV1 (P50549 whole entry): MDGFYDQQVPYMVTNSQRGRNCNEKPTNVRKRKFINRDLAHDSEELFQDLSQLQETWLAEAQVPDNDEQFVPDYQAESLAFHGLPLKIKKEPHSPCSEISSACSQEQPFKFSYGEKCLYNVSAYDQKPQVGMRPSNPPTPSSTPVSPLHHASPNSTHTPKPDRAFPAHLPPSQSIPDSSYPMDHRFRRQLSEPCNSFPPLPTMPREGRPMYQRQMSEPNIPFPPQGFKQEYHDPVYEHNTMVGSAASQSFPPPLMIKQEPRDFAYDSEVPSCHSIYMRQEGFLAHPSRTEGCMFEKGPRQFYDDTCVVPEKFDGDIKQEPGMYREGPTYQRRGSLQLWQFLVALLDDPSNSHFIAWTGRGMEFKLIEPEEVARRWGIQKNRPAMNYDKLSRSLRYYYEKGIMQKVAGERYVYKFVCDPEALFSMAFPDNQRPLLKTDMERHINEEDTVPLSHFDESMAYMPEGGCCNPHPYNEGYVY
Sequence of ELF1 (P32519 whole entry): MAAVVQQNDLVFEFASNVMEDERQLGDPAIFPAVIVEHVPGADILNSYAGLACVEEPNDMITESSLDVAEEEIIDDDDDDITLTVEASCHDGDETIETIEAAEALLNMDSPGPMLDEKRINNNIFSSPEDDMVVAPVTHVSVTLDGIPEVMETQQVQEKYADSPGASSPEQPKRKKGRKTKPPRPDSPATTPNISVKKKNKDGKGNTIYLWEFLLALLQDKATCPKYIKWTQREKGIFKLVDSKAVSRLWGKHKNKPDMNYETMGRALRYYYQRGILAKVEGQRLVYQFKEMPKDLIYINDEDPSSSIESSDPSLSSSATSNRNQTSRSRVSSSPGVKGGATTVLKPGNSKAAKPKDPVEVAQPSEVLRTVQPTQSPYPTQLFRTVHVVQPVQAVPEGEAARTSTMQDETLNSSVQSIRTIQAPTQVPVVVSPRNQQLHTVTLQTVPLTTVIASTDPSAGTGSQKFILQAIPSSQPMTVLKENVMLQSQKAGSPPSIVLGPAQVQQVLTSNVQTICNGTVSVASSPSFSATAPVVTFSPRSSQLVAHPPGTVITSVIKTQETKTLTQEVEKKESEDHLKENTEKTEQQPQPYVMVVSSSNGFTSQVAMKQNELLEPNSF
Sequence of ETV5 (P41161 whole entry): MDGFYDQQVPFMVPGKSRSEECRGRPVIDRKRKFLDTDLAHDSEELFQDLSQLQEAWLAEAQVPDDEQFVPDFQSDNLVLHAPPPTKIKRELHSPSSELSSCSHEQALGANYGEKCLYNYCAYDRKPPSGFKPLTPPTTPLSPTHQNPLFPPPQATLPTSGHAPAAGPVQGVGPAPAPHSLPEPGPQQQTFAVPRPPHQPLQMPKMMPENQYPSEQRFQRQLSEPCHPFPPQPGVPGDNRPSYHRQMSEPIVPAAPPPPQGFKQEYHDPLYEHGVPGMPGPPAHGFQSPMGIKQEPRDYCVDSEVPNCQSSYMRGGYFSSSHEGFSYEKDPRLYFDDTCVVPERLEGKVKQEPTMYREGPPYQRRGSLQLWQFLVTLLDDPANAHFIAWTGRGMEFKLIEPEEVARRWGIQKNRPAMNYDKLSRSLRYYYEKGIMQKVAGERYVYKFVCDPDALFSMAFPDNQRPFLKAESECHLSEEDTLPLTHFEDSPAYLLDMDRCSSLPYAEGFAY
Sequence of ELF4 (Q99607 whole entry): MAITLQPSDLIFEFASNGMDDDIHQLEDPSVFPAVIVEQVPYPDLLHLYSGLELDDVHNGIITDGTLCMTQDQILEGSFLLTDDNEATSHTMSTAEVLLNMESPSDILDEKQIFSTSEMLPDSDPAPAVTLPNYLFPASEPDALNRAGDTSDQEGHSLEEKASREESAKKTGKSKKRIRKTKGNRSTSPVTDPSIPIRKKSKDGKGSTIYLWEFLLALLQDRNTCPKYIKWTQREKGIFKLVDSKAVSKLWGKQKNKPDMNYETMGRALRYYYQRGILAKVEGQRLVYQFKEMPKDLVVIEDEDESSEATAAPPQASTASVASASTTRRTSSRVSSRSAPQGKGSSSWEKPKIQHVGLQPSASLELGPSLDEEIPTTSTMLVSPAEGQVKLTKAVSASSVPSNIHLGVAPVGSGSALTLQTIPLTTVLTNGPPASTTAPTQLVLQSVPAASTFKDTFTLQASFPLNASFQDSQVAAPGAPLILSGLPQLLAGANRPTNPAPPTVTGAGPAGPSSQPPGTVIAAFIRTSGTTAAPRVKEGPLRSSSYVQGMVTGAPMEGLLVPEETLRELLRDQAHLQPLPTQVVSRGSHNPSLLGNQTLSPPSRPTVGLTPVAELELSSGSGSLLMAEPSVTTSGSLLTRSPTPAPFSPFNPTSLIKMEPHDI

With GTGCTA, the binding signal with FLI1 is 1.11 fold enrichment (6-mer frequency, TF over GST control); with ELK1, 1.09 fold enrichment (6-mer frequency, TF over GST control); with GABPA, 1.04 fold enrichment (6-mer frequency, TF over GST control); with ERG, 1.09 fold enrichment (6-mer frequency, TF over GST control); with ELF1, 1.12 fold enrichment (6-mer frequency, TF over GST control); in the experiment with EHF, 1.03 fold enrichment (6-mer frequency, TF over GST control). Also, the binding signal with SPI1 is 1.25 fold enrichment (6-mer frequency, TF over GST control); in the experiment with SPIB, 1.1 fold enrichment (6-mer frequency, TF over GST control); in the experiment with ELK3, 1.14 fold enrichment (6-mer frequency, TF over GST control); with FEV it was 1.11 fold enrichment (6-mer frequency, TF over GST control); with ETV5, 1.16 fold enrichment (6-mer frequency, TF over GST control); with HSF1, 1.07 fold enrichment (6-mer frequency, TF over GST control). Besides, the binding signal with SPIC was 1.17 fold enrichment (6-mer frequency, TF over GST control); with ELF4, 1.07 fold enrichment (6-mer frequency, TF over GST control); with ELK4, 1.08 fold enrichment (6-mer frequency, TF over GST control); in the experiment with ELF3, 1.12 fold enrichment (6-mer frequency, TF over GST control); with ETV1 it was 1.1 fold enrichment (6-mer frequency, TF over GST control).
